NPSR antagonist = blocks cAMP signaling of the human neuropeptide S receptor | Q6W5P4 | CHO-NPSR cells, cAMP TR-FRET, antagonist mode | Potency, µM (top dose mostly 38.3 µM), for inactives: top-dose activity change, negative = inhibition, usual class: inhibitors | hit rate 1% among 220,000 | AID 1461; further: nearly all actives have a fitted effect of over 50% in size
Target sequence (Q6W5P4 whole entry, looked up): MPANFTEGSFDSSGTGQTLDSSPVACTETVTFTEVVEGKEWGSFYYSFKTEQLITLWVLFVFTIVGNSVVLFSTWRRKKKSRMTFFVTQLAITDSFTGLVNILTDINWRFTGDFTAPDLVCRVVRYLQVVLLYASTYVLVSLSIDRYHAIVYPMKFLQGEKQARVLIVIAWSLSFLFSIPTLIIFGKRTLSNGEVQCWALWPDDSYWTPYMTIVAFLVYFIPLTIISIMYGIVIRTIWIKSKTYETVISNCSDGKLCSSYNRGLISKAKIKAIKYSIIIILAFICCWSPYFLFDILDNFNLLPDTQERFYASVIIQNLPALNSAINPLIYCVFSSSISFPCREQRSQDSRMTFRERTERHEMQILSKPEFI
ERK EGF block = EGF-driven ERK pathway inhibition. HEK293-V1b, EGF-stimulated phospho-ERK AlphaScreen. Potency, µM (series often up to 11.5 µM), without a hit: at the top dose activity change, negative = inhibition, actives largely listed as inhibitors. hit rate 0.41% among 130,000. AID 1454;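 further: plate controls were stimulated vehicle wells for no effect and unstimulated vehicle basal for full effect; nearly all actives have a fitted effect of over 55% in size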
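EGF-stimulated (25 nM, 5 min) phospho-ERK in HEK293 cells stably expressing V1b, cells pretreated 30 min with compound at 37C. Homogeneous AlphaScreen read on lysates.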
* = called active by the depositor; ? = inconclusive; . = no result shown; [ ] = another dose, or the depositor's remark. This is one part of a sample in which hits are shown more often than they occur. The call rests on the fitted dose curve; in most records, active means well fitted curve in the direction sought with a large enough effect; inconclusive means small, poorly fitted or top-dose-only effect, or another doubt; inactive means no such curve, though single readings can be large; an effect the other way counts as inactive or inconclusive. Unless noted, on the % scale 0 is the no-effect control and ±100 the full control effect; potency means the concentration at half of the fitted maximal effect.

SMILES | NPSR antagonist | ERK EGF block
CN1CCN(c2ncc3nc(-c4ccccc4)c(=O)n(CCC#N)c3n2)CC1 | . | 9%
CNC(=S)Nc1ccc(-c2nc3ccc(C)cc3s2)cc1 | -36% | 1%
C[C@H]1OC(=O)CC[C@@H]2[C@]1(C)CCC1[C@@]2(C)CC[C@@]2(C)C3CC(C)(C)CC[C@]3(CO)CC[C@]12C (some centres not stated) | . | -5%
N#CCCCS(=O)(=O)c1nnnn1-c1ccc(Br)cc1 | . | 2%
O=C(Nc1ccc([N+](=O)[O-])cc1)Nc1ccc(OC(F)F)c(Cl)c1 | 10µM* | -5%
CCOC(=O)/C(=C\c1ccc(OC(F)F)cc1)C1=Nn2c(nnc2-c2ccc(Cl)cc2)SC1 | 10µM* | 4%
CN(C)c1ccc(C=NC(CO)C(O)c2ccc([N+](=O)[O-])cc2)cc1 (configuration not stated) | 7% | 11%[57.5 µM]
Nc1nc(-c2ccccc2)c(N=Nc2ccccc2Cl)s1 | -28% | 18µM*
CC1C/C(=C/c2ccccn2)C(=O)/C(=C/c2ccccn2)C1 (configuration not stated) | ? | -4%
O=C(NCC1CCCCC1)c1nnc(C(=O)NCC2CCCCC2)c2c1[nH]c1ccccc12 | . | -10%
O=C(/C=C/c1cc2ccccc2o1)c1ccccc1O | 2% | ?
N=c1c2c(ncn1Cc1ccco1)Oc1ccc3ccccc3c1C2c1ccccc1 (configuration not stated) | ? | -4%
CC1Oc2ccccc2C=C1/C=C1/SC(N2CCOCC2)=NC1=O (configuration not stated) | -19%[46.1 µM] | .
C=C(C(=O)C(C)(C)O)C(O)c1ccc([N+](=O)[O-])cc1 (configuration not stated) | . | 0%
Cc1ccc(N=Nc2c(C)[nH]n(-c3ccccc3)c2=O)c(C)c1 | 6% | 2%
N#C/C(=C/c1ccc(N2CCCCC2)cc1)c1cccc(F)c1 | -19% | -17%
CN(C)S(=O)(=O)c1cccc(-c2nn(-c3ccccc3)cc2/C=C2\SC(=S)NC2=O)c1 | 7.9µM* | ?
Cc1ccc(/C=N/NC(=O)c2ccccc2OCc2cccc(Br)c2)o1 | ? | 22µM*
CC(C)(C)c1ccc(S(=O)(=O)/C=C/C#N)cc1 | 20µM* | 20%
Cc1ccc2ncnc(Nc3cccc(C(=O)O)c3)c2c1 | 27% | -3%[57.5 µM]
CCCN1C(=O)/C(=C\C=C2/Sc3ccccc3N2CC)SC1=S | -8% | ?
C=C(C(=O)c1ccccc1)C(C)C(=C)C(=O)c1ccccc1 | 10µM* | -1%
CCN1C(=O)/C(=C2/C=CC=CN2C)SC1=S | -13%[46.1 µM] | .
COc1ccc(N(C(=O)Cc2cccs2)C(C(=O)NC2CCCCC2)c2cccn2C)cc1OC (configuration not stated) | -26%[46.1 µM] | 2%
COc1cccc(CNc2ccc(F)c(Cl)c2)c1O | 10µM* | .
SMILES | NPSR antagonist | ERK EGF block
Cc1cccc(N=C2NC(=O)/C(=C/c3cccn3C)S2)c1 | 46% | 1%[57.5 µM]
Cn1cc(/C=C2\SC(=O)NC2=S)c2ccccc21 | -39% | ?
COc1cc(CCN2C(=O)N[C@@H](c3ccccc3)C(C(C)=O)=C2C)cc(OC)c1OC | . | 5%
COc1ccc(NC(=O)C(Cl)=C(Cl)Cl)cn1 | 6% | -4%
CCOC(=O)C1CCN(Cc2ccccc2C(F)(F)F)CC1 | -21%[46.1 µM] | .
CNC(=O)[C@H]1O[C@@H](n2cnc3c(N)ncnc32)[C@H](O)[C@H]1O | -13%[46.1 µM] | 10%
CN1CCc2c(cc(O)c(O)c2Cl)C(c2cccc(Cl)c2)C1 (configuration not stated) | -17%[46.1 µM] | ?
COc1ccc(-c2csc(NC(=S)NC(=O)/C=C/c3ccccc3)n2)cc1Br | 37% | 0%[57.5 µM]
CC1C(=O)Nc2ccccc2N1C(=O)C1CC1 (configuration not stated) | -4%[46.1 µM] | .
CCOC(=O)C1CCN(C(=O)Nc2ccc3nc(-c4ccco4)c(-c4ccco4)nc3c2)CC1 | -21%[46.1 µM] | .
CN(C)c1ccnc2c[cH-]cc12.[Fe].c1ccc(-[c-]2[c-](-c3ccccc3)[c-](-c3ccccc3)[c-](-c3ccccc3)[c-]2-c2ccccc2)cc1 (configuration not stated) | -12% | 3.2µM*
C=CCC(C)(O)C(=O)OCC (configuration not stated) | . | -7%
Cc1cc(N)c2ccccc2n1 | 11% | 2%
Cc1cccc(N=C2NC(=O)/C(=C/c3cccs3)S2)c1 | -8% | 25µM*
Cc1ccc2oc(-c3cccc(NC(=S)NC(=O)/C=C/c4ccco4)c3)nc2c1 | 2.5µM* | .
COc1ccc(CNc2cc(-c3ccccc3CN(C)C)ncn2)c(OC)c1 | . | 10%
COc1ccc(O)c(C(=O)/C=C/c2cc3ccccc3o2)c1 | -23% | 25µM*
CO/N=C/c1ccc(Oc2ccc([N+](=O)[O-])cc2[N+](=O)[O-])c(OC)c1 | 1% | 10%
CCN1C(=O)/C(=C/C=C2\C=CN(CC)c3ccccc32)SC1=S | 3.2µM* | ?
COc1ccc(-n2c(C)cc(/C=C3/SC(=S)N(C)C3=O)c2C)cc1 | -9% | -6%
CC(C)(C)c1ccc(OCc2ccc(C(=O)N/N=C/c3ccc(O)c(O)c3)cc2)cc1 | 13µM* | 3%
C=C(C)CN(CC)c1nc(N)c2c(N)nc3c(c2c1C#N)CC(=O)N3C12CC3CC(CC(C3)C1)C2 | 5µM* | .
Cc1cccc(OCCN2CSC(=S)N(C)C2)c1 | 6%[46.1 µM] | .
O=C(/C=C/c1ccco1)NC(=S)Nc1nc(-c2ccc(Cl)cc2)cs1 | 3.2µM* | .
COC(=O)[C@H](Cc1ccccc1)NC(=O)O[C@H]1C(=O)c2cc(OC)ccc2O[C@@H]1c1ccc(OC)c(Br)c1 | . | 7%
SMILES | NPSR antagonist | ERK EGF block
Cc1ccc(/C=C2/SC(=O)NC2=S)o1 | 13µM* | 1%
CCN1/C(=C/c2ccc3cc(C)cc(C)c3[n+]2CC)Sc2cc(C)ccc21 | -40% | ?
O=C(c1ccco1)N1CCC2(CC1)CN(c1ccccn1)C2 | . | 5%
COCOc1c2c(c(OCOC)c3c(OCOC)cccc13)/C(=N/NS(C)(=O)=O)C1=C2CCCC1 | . | -10%
CN1C2CC(OC(=O)C(CO)c3ccccc3)C[C@@H]1[C@H]1OC21 (some centres not stated) | . | 11%
C[C@@H](Oc1ccc(Oc2cnc3ccc(Cl)cc3n2)cc1)C(=O)O | ? | 6%
CN(C)c1ccnc(Nc2ccccc2)c1C#N | -18% | 7%[57.5 µM]
Cc1noc(C)c1CSc1nc2ccccc2c(=O)n1-c1ccc(Cl)cc1 | 10µM* | .
COC(=O)N1[C@H](C)C=C[C@]1(Cc1ccccc1)C(=O)NCc1ccc(N(C)C)cc1 | . | -3%
COc1cc(NC(=O)O[C@@H]2C(=O)c3cc(Br)ccc3O[C@H]2c2ccc3c(c2)OCO3)cc(OC)c1OC | . | -2%
N#CC(c1ccc(Cl)cc1)c1ccc2c(C(F)(F)F)cc(C(F)(F)F)nc2n1 (configuration not stated) | 6.3µM* | .
C=CCC(O)(/C=C/c1ccccc1)c1ccccc1 (configuration not stated) | . | -2%
CN1C(=O)N(C)C2=NNC=NC2(O)C1=O (configuration not stated) | . | -6%
Cc1cccc(-n2c(C)cc(/C=C3\C(=N)N4N=C(CC(C)C)SC4=NC3=O)c2C)c1 | -33% | 1%
CC(=O)N1/C(=C/c2ccc(N(C)C)cc2)C(=O)c2ccccc21 | -11% | 25µM*
COc1cc2ncnc(Nc3cccc(Br)c3)c2cc1OC | . | 0.1µM*
COC(=O)c1nnc(C(=O)NCc2ccccc2)c2[nH]c3ccccc3c12 | . | -1%
COc1ccccc1N1CCN(Cc2ccc(O)c3ncccc23)CC1 | 4µM* | .
Cc1ccc2nc(N3C(=O)C(O)=C(C(=O)c4ccco4)C3c3cccs3)sc2c1 (configuration not stated) | 7.9µM* | .
